From PubChem BioAssay (NCI) come the findings set out here.

The panel holds about 79,000 compounds, 15% with a hit somewhere; the sample as a whole holds those more often. Unmarked numbers belong to inactive results. Calls of active or inactive are those of the source. Rule as the data show it: active = growth inhibition above about 70%; inactive = the rest.

Test [1] can be described thus: NCI Yeast Anticancer Drug Screen. Data for the rad50 strain (AID 155).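 Also: 0% = growth of vehicle-only cultures of the same strain.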 The following applies: S. cerevisiae rad50 strain growth inhibition, stronger effect = higher value. In short, it runs like this: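 Inhibition values express reduced yeast growth in compound-treated cultures relative to vehicle-treated controls.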
Test [2] in a line: NCI Yeast Anticancer Drug Screen. Data for the mec2-1 strain (AID 157). The following applies: S. cerevisiae mec2-1 strain, stronger effect = higher value. An outline of the steps:
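Growth inhibition is read against vehicle-treated controls after compound exposure of the mec2-1 yeast strain, which is defective in DNA damage repair or cell cycle control.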

Test [3] can be described thus: NCI Yeast Anticancer Drug Screen. Data for the sgs1 mgt1 strain (AID 161).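 Also: 0% = growth of cultures given vehicle only.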 The settings on record: S. cerevisiae sgs1 mgt1 strain, stronger effect = higher value. In short, it runs like this:
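Yeast cells carrying a defined DNA-repair defect were exposed to test compounds. Growth inhibition was measured relative to vehicle-treated controls.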

The nature of test [4]: NCI Yeast Anticancer Drug Screen. Data for the cln2 rad14 strain (AID 165).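 Also: 0% = growth equal to vehicle treated cultures.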 The settings on record: S. cerevisiae cln2 rad14 strain, stronger effect = higher value. In short, it runs like this: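 Growth inhibition, relative to vehicle-treated controls, is the read-out. The test organism is a yeast strain with defined genetic alterations, cln2 rad14.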
Test [5] in a line: NCI Yeast Anticancer Drug Screen. Data for the bub3 strain (AID 167). The following applies: S. cerevisiae bub3 mutant strain, stronger effect = higher value. In short, it runs like this:
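Steps: expose the mutant yeast strain to compound; grow alongside vehicle-treated cultures; measure growth; express inhibition against the vehicle cultures.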

The nature of test [6]: NCI Yeast Anticancer Drug Screen. Data for the mlh1 rad18 strain (AID 175). The following applies: S. cerevisiae mlh1 rad18 strain growth inhibition, stronger effect = higher value. An outline of the steps:
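Cells of a genetically altered yeast strain, deficient in DNA damage repair, were treated with compound. Their growth was then compared with that of vehicle-treated cultures to give inhibition.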

The mark [7] stands for this setting: at 5.0 µM (retest, dose inferred, filed as 0.5).
Setting [8] is: at 50.0 µM (retest, dose inferred, filed as 5.0).

For `Cc1c2cnccc2c(C)c2c1c1ccccc1n2CCCN`, the growth inhibition in test [1] (setting [7]) was 22%; in test [1] (setting [8]), 73% (active); in test [1] (at 50.0 µM) it was 91.7% (active); in test [2] (setting [7]) it was 14%; in test [2] (setting [8]), 33%; in test [2] (at 50.0 µM) it was 67.6%. In addition, the growth inhibition is 5% in test [3] (setting [7]); 50% in test [3] (setting [8]); 77.3% (active) in test [3] (at 50.0 µM); 17% in test [4] (setting [7]); 32% in test [4] (setting [8]); 72.3% (active) in test [4] (at 50.0 µM). For the same compound, the growth inhibition in test [5] (setting [7]) was 29%; in test [5] (setting [8]), 35%; in test [5] (at 50.0 µM) it was 84.6% (active); in test [6] (setting [7]) it was 16%; in test [6] (setting [8]), 58%; in test [6] (at 50.0 µM), 82.1% (active).
Take `CN(C)Cc1ccc2c(c1)c1c(n2Cc2ccccc2)CCCC1`: the growth inhibition in test [1] (setting [7]) is -2%; in test [1] (setting [8]), 94% (active); in test [1] (at 50.0 µM), 84.3% (active); in test [2] (setting [7]), -7%; in test [2] (setting [8]), 84% (active); in test [2] (at 50.0 µM), 70.2% (active). The growth inhibition in test [3] (setting [7]) was -4%; in test [3] (setting [8]), 20%; in test [3] (at 50.0 µM), 90.4% (active); in test [4] (setting [7]) it was -5%; in test [4] (setting [8]) it was 96% (active); in test [4] (at 50.0 µM) it was 86.7% (active). The growth inhibition is -8% in test [5] (setting [7]); 96% (active) in test [5] (setting [8]); 97.9% (active) in test [5] (at 50.0 µM); 3% in test [6] (setting [7]); 97% (active) in test [6] (setting [8]); 97.7% (active) in test [6] (at 50.0 µM).
On to `CN(C)Cc1ccc(C(C)(C)C)cc1-c1cc(C(C)(C)C)ccc1CN(C)C`, for which the growth inhibition in test [1] (setting [7]) was 7%; in test [1] (setting [8]), 3%; in test [1] (at 50.0 µM) it was 1.6%; in test [2] (setting [7]) it was 7%; in test [2] (setting [8]) it was -4%; in test [2] (at 50.0 µM), 1.8%. In addition, the growth inhibition is -10% in test [3] (setting [7]); 2% in test [3] (setting [8]); -32.4% in test [3] (at 50.0 µM); 26% in test [4] (setting [7]); -17% in test [4] (setting [8]); -40.5% in test [4] (at 50.0 µM). Further, the growth inhibition in test [5] (setting [7]) is -27%; in test [5] (setting [8]), -16%; in test [5] (at 50.0 µM), -30.8%; in test [6] (setting [7]), -6%; in test [6] (setting [8]), -9%; in test [6] (at 50.0 µM), 11.9%.
In the case of `CCOC(=O)c1ccccc1NC(OCC)C(=O)c1ccccc1` (stereo not given) (tested in a mixture with another compound), the growth inhibition was -5% in test [1] (setting [7]); 70% (active) in test [1] (setting [8]); 75% (active) in test [1] (at 50.0 µM); 5% in test [2] (setting [7]); 22% in test [2] (setting [8]); 63.9% in test [2] (at 50.0 µM). Also, the growth inhibition in test [3] (setting [7]) was 1%; in test [3] (setting [8]), 69%; in test [3] (at 50.0 µM), 90.8% (active); in test [4] (setting [7]) it was -3%; in test [4] (setting [8]), 12%; in test [4] (at 50.0 µM), 16.2%. The growth inhibition in test [5] (setting [7]) is -5%; in test [5] (setting [8]), 71% (active); in test [5] (at 50.0 µM), 70% (active); in test [6] (setting [7]), 0%; in test [6] (setting [8]) it was 81% (active); in test [6] (at 50.0 µM), 90.7% (active).
On to `O=C(CNC(=O)OCc1ccccc1)NNc1ccccc1Cl`, for which the growth inhibition in test [1] (setting [7]) was 95% (active); in test [1] (setting [8]) it was 98% (active); in test [1] (at 50.0 µM), 98.7% (active); in test [2] (setting [7]), 94% (active); in test [2] (setting [8]), 99% (active); in test [2] (at 50.0 µM), 98.5% (active). Also, the growth inhibition in test [3] (setting [7]) was 98% (active); in test [3] (setting [8]), 99% (active); in test [3] (at 50.0 µM) it was 97.1% (active); in test [4] (setting [7]) it was 97% (active); in test [4] (setting [8]), 98% (active); in test [4] (at 50.0 µM), 98.7% (active). Besides, the growth inhibition in test [5] (setting [7]) was 98% (active); in test [5] (setting [8]) it was 96% (active); in test [5] (at 50.0 µM) it was 99.2% (active); in test [6] (setting [7]), 98% (active); in test [6] (setting [8]), 99% (active); in test [6] (at 50.0 µM) it was 99.3% (active).
Consider `c1cc2c(cc1CCCCCCCCCCc1ccc3c(c1)CCC3)CCC2`, for which the growth inhibition in test [1] (setting [7]) was -4%; in test [1] (setting [8]) it was -5%; in test [1] (at 50.0 µM) it was 2.75%; in test [2] (setting [7]), -13%; in test [2] (setting [8]), -8%; in test [2] (at 50.0 µM), 3.85%. Besides, the growth inhibition in test [3] (setting [7]) is 9%; in test [3] (setting [8]), 2%; in test [3] (at 50.0 µM) it was 3.3%; in test [4] (setting [7]), -4%; in test [4] (setting [8]), 0%; in test [4] (at 50.0 µM), 79.8% (active). For the same compound, the growth inhibition in test [5] (setting [7]) was -6%; in test [5] (setting [8]) it was -2%; in test [5] (at 50.0 µM), 2.95%; in test [6] (setting [7]), -2%; in test [6] (setting [8]), -38%; in test [6] (at 50.0 µM) it was 10.6%.
`O=C(/C(=C\I)c1ccccc1)c1ccccc1`: the growth inhibition in test [1] (setting [7]) is 6%; in test [1] (setting [8]), 6%; in test [1] (at 50.0 µM), 88.5% (active); in test [2] (setting [7]) it was -15%; in test [2] (setting [8]) it was -15%; in test [2] (at 50.0 µM), 92.5% (active). Besides, the growth inhibition in test [3] (setting [7]) is -8%; in test [3] (setting [8]), -8%; in test [3] (at 50.0 µM), 86.4% (active); in test [4] (setting [7]) it was -6%; in test [4] (setting [8]) it was -6%; in test [4] (at 50.0 µM), 89.9% (active). In addition, the growth inhibition in test [5] (setting [7]) was -24%; in test [5] (setting [8]), -24%; in test [5] (at 50.0 µM) it was 90.2% (active); in test [6] (setting [7]), -13%; in test [6] (setting [8]) it was -13%; in test [6] (at 50.0 µM) it was 86.7% (active).
On to `O=C(N/C(=C\c1ccc(Br)cc1)c1nc2ccccc2[nH]1)c1ccccc1`, for which the growth inhibition in test [1] (setting [7]) was 3%; in test [1] (setting [8]), 59%; in test [1] (at 50.0 µM), 73.4% (active); in test [2] (setting [7]) it was -17%; in test [2] (setting [8]) it was 27%; in test [2] (at 50.0 µM) it was 95.8% (active). Moreover, the growth inhibition in test [3] (setting [7]) was -2%; in test [3] (setting [8]) it was 60%; in test [3] (at 50.0 µM) it was 68%; in test [4] (setting [7]), -6%; in test [4] (setting [8]) it was 41%; in test [4] (at 50.0 µM) it was 66.9%. Also, the growth inhibition in test [5] (setting [7]) was 6%; in test [5] (setting [8]) it was 78% (active); in test [5] (at 50.0 µM), 88.4% (active); in test [6] (setting [7]) it was 2%; in test [6] (setting [8]), 21%; in test [6] (at 50.0 µM) it was 96.5% (active).
Regarding `CCCCC(Oc1cc(C(C)(C)C)c(O)c(C(C)(C)C)c1)C(=O)O` (stereo not given), the growth inhibition in test [1] (setting [7]) was 21%; in test [1] (setting [8]), 68%; in test [1] (at 50.0 µM), 99.1% (active); in test [2] (setting [7]), 12%; in test [2] (setting [8]), 70% (active); in test [2] (at 50.0 µM), 99.4% (active). Moreover, the growth inhibition is 35% in test [3] (setting [7]); 97% (active) in test [3] (setting [8]); 99.5% (active) in test [3] (at 50.0 µM); 49% in test [4] (setting [7]); 95% (active) in test [4] (setting [8]); 99% (active) in test [4] (at 50.0 µM). The growth inhibition in test [5] (setting [7]) is 3%; in test [5] (setting [8]), 97% (active); in test [5] (at 50.0 µM), 99.2% (active); in test [6] (setting [7]), 27%; in test [6] (setting [8]), 97% (active); in test [6] (at 50.0 µM), 98.9% (active).
In the case of `O=[N+]([O-])c1ccc2c(c1)[n+]([O-])c1[nH]c3ccccc3c1[n+]2[O-]` (tested in a mixture with another compound), the growth inhibition was 85% (active) in test [1] (setting [7]); 88% (active) in test [1] (setting [8]); 93.2% (active) in test [1] (at 50.0 µM); 55% in test [2] (setting [7]); 89% (active) in test [2] (setting [8]); 87.4% (active) in test [2] (at 50.0 µM). Moreover, the growth inhibition in test [3] (setting [7]) was 68%; in test [3] (setting [8]), 91% (active); in test [3] (at 50.0 µM), 82.9% (active); in test [4] (setting [7]) it was 48%; in test [4] (setting [8]), 85% (active); in test [4] (at 50.0 µM), 89.8% (active). Further, the growth inhibition in test [5] (setting [7]) is 64%; in test [5] (setting [8]), 90% (active); in test [5] (at 50.0 µM), 81.8% (active); in test [6] (setting [7]), 78% (active); in test [6] (setting [8]), 91% (active); in test [6] (at 50.0 µM) it was 86.3% (active).
